# Results from PubChem BioAssay (EPA / NIEHS).
# Results filed as inconclusive are left out. The source made the active and inactive calls. How the source made its calls: active means hit-call score of the fitted dose curve at least 0.9, where 1 is the maximum; inconclusive means response in the unintended direction; inactive means score below 0.9.
# Experiments:
# [1] = target: Estrogen receptor (Homo sapiens) (UniProt P03372); assay: NVS_NR_hER: NovaScreen (NVS) Nuclear Receptor Binding Assay for human Estrogen Receptor (ER) (AID 2283348)
# Sequence of Estrogen receptor (Homo sapiens) (P03372 whole entry, looked up, the tested form may be a part): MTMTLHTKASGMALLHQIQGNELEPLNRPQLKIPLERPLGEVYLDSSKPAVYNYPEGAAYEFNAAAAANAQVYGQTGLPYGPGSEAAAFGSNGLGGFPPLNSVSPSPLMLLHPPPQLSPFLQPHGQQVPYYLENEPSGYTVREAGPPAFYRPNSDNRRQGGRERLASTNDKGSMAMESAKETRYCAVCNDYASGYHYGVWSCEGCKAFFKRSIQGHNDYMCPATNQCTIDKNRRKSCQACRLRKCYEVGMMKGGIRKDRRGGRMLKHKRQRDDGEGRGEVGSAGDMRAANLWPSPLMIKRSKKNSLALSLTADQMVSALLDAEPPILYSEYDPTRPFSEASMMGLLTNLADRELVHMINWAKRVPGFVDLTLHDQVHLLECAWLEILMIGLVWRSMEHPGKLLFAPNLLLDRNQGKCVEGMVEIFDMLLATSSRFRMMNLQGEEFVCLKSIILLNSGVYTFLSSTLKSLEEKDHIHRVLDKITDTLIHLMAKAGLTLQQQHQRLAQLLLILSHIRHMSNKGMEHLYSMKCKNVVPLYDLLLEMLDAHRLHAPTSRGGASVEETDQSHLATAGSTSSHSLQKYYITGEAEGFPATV
# How it was run: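 Radiodetection of ligand displacement in a lysate-based, cell-free format using MCF7 extracts, read at 18 hours. Duplicate 25 uM primary testing, then concentration series for actives.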
# [2] = target: Estrogen receptor (Homo sapiens) (UniProt P03372); assay: OT_ER_ERaERa_1440: Odyssey Thera (OT) 24-hour HEK293T Protein-Complementation Assay for Estrogen Receptor-alpha/-alpha Homodimer (AID 2283349);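 further: hits raise fluorescence above DMSO for agonists and antagonists alike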
# How it was run: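 Stably transfected HEK293T; ERα LBD homodimer PCA. 24 h dosing, fluorescence intensity read, gain-of-signal vs DMSO.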
# [3] = target: chimpanzee Androgen Receptor (AR), AR (gene 747460) (UniProt O97775); assay: NVS_NR_cAR: NovaScreen (NVS) Nuclear Receptor Binding Assay for chimpanzee Androgen Receptor (AR) (AID 2283346);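 further: radioligand displacement from AR measured by scintillation counting in a cell-free assay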
# Sequence of chimpanzee Androgen Receptor (AR), AR (gene 747460) (O97775 whole entry, looked up): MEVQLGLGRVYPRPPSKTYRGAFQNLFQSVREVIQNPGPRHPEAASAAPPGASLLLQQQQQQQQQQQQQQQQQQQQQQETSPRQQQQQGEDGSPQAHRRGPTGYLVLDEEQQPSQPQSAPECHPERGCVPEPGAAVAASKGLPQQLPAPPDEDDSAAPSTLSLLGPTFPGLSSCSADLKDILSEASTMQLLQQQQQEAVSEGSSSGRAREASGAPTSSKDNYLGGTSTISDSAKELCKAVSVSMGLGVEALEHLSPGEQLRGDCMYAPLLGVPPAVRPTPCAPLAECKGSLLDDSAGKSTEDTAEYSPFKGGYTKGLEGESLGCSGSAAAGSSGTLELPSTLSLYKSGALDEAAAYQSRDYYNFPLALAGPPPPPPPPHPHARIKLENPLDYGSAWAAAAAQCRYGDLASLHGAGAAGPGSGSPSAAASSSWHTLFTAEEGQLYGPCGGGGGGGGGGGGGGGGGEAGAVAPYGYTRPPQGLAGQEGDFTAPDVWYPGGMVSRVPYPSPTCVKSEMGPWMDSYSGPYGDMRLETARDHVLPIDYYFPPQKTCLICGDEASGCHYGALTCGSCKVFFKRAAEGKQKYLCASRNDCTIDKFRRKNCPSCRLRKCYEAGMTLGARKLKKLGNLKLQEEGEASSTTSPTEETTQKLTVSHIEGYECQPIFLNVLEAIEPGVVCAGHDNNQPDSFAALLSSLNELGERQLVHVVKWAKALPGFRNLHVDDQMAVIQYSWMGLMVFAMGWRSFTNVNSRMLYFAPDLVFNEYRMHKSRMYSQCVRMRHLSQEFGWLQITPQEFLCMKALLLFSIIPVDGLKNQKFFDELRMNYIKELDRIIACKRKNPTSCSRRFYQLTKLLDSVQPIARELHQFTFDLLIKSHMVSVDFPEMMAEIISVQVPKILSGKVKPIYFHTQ
# How it was run: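 Cell-free radioligand displacement using receptor protein extracted from Sf9/Sf21 cells; bound radioligand measured by scintillation counting 72 hours after chemical dosing. Loss of signal versus DMSO baseline indicates binding; primary screen single-concentration in duplicate at 25 uM, actives followed in concentration series.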
# [4] = target: Estrogen receptor (Homo sapiens) (UniProt P03372); assay: OT_ER_ERaERa_0480: Odyssey Thera (OT) 8-hour HEK293T Protein-Complementation Assay for Estrogen Receptor-alpha/-alpha Homodimer (AID 2283351);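 further: rise in fluorescence from reassembled reporter fragments on ERα LBD homodimer in nucleus or whole cell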
# How it was run: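 HEK293T cells stably expressing a PCA pair of ER alpha LBD (residues 310-547) were dosed for 8 hours. The gain in fluorescence intensity, nuclear for agonists and whole-cell for antagonists, was measured by laser scanning cytometry against DMSO vehicle.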
# [5] = target: Androgen Receptor/SRC-1 Co-activator, AR (gene 367) (UniProt P10275); assay: OT_AR_ARSRC1_0960: Odyssey Thera (OT) 16-hour HEK293T Protein-Complementation Assay for Androgen Receptor/SRC-1 Co-activator (AID 2283353);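 further: actives raise the signal above DMSO so potency reflects increased AR and SRC-1 complex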
# Sequence of Androgen Receptor/SRC-1 Co-activator, AR (gene 367) (P10275 whole entry, looked up, the tested form may be a part): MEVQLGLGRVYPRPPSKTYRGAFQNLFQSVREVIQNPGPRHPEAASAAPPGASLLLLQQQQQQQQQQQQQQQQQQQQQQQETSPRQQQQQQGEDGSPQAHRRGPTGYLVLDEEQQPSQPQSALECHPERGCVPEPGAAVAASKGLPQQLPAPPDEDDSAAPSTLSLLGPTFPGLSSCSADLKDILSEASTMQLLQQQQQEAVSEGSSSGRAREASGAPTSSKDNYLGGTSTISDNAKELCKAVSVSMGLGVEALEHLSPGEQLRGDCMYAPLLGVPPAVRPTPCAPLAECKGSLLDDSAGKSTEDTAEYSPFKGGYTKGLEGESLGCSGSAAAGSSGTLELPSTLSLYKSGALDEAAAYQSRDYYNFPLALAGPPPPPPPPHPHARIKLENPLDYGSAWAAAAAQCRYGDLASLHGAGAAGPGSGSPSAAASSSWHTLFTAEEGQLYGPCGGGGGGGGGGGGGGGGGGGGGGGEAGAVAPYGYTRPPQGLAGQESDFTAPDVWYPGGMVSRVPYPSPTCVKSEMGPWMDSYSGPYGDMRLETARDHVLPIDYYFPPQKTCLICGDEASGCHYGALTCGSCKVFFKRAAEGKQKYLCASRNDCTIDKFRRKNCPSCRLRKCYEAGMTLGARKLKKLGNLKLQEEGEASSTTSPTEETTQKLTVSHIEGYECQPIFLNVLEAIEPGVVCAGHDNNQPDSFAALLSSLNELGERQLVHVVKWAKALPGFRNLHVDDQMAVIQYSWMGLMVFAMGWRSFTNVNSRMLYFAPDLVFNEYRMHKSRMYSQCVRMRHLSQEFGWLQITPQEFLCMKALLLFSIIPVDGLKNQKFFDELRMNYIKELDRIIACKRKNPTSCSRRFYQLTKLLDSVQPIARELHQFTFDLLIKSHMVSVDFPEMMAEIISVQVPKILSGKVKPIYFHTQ
# How it was run: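 Endpoint is gain-of-signal N/C fluorescence ratio in the 488 nm channel versus DMSO, from at least 400 cells per image, measured 16 h post-dosing. Cells: HEK293T stably carrying split-Venus AR/SRC-1 complementation constructs.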
# [6] = target: Androgen Receptor/SRC-1 Co-activator, AR (gene 367) (UniProt P10275); assay: OT_AR_ARSRC1_0480: Odyssey Thera (OT) 8-hour HEK293T Protein-Complementation Assay for Androgen Receptor/SRC-1 Co-activator (AID 2283354);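 further: hits raise the complementation signal above DMSO so AC50 marks enhancers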
# How it was run: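 After 8 h dosing, stably expressing HEK293T cells with split-Venus AR/SRC-1 fusions were imaged (488, 635nm). The 488nm N/C ratio per image gave the endpoint, analysed in the positive direction against DMSO.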
# [7] = target: T1, Estrogen receptor (Homo sapiens) + Estrogen receptor beta (Homo sapiens) (UniProt P03372+Q92731); assay: OT_ER_ERaERb_0480: Odyssey Thera (OT) 8-hour HEK293T Protein-Complementation Assay for Estrogen Receptor-alpha/-beta Heterodimer (AID 2283352)
# T1 sequence (P03372 whole entry, looked up, the tested form may be a part): as the sequence (P03372 whole entry, looked up, the tested form may be a part) above
# T1 sequence (Q92731 whole entry, looked up, the tested form may be a part): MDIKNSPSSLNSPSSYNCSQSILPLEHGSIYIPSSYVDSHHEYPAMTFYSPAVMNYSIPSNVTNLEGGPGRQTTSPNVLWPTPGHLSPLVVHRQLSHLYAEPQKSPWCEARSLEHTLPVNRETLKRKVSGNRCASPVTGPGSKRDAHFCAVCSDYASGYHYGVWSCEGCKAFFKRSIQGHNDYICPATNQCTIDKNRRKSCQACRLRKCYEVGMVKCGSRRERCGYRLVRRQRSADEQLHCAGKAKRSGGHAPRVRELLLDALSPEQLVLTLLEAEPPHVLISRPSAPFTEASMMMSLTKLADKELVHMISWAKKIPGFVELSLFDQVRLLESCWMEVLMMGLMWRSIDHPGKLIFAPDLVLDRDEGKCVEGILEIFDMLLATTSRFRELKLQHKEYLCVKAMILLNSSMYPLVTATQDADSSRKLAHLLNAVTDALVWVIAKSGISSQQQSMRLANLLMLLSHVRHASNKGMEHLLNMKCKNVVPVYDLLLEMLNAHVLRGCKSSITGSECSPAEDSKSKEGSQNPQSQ
# How it was run: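 Increase in mean fluorescence intensity, measured by laser scanning plate cytometry, reported ER-alpha/ER-beta LBD complementation in HEK293T cells after 8 h chemical exposure. DMSO served as baseline; basal signal is low, punctate and cytoplasmic.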
# [8] = target: T1, Estrogen receptor (Homo sapiens) + Estrogen receptor beta (Homo sapiens); assay: OT_ER_ERaERb_1440: Odyssey Thera (OT) 24-hour HEK293T Protein-Complementation Assay for Estrogen Receptor-alpha/-beta Homodimer (AID 2283356);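 further: heteromer of ER alpha and ER beta binding domains; hits raise reporter fluorescence and both agonists and antagonists give an increase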
# How it was run: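 Heterodimerisation of ERα (aa 310-547) and ERβ (aa 263-489) ligand binding domains was tracked as fluorescence gain in stably transfected HEK293T cells following 24 h dosing, normalised to DMSO controls.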
# [9] = target: Estrogen receptor beta (Homo sapiens) (UniProt Q92731); assay: OT_ER_ERbERb_0480: Odyssey Thera (OT) 8-hour HEK293T Protein-Complementation Assay for Estrogen Receptor-beta/-beta Homodimer (AID 2283357);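 further: active means signal gain over DMSO baseline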
# Sequence of Estrogen receptor beta (Homo sapiens) (Q92731 whole entry, looked up, the tested form may be a part): as above
# How it was run: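 Fluorescence gain from complemented reporter fragments on ER-beta LBD homodimer in HEK293T was quantified against DMSO controls after 8 h treatment, fixation in 4% formaldehyde and Draq5 staining.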
# [10] = target: Nuclear receptor subfamily 1 group I member 2 (Homo sapiens) (UniProt O75469); assay: NVS_NR_hPXR: NovaScreen (NVS) Nuclear Receptor Binding Assay for human Pregnane X Receptor (PXR) (AID 2283365);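 further: a drop in FRET signal versus DMSO baseline means the compound binds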
# Sequence of Nuclear receptor subfamily 1 group I member 2 (Homo sapiens) (O75469 whole entry, looked up): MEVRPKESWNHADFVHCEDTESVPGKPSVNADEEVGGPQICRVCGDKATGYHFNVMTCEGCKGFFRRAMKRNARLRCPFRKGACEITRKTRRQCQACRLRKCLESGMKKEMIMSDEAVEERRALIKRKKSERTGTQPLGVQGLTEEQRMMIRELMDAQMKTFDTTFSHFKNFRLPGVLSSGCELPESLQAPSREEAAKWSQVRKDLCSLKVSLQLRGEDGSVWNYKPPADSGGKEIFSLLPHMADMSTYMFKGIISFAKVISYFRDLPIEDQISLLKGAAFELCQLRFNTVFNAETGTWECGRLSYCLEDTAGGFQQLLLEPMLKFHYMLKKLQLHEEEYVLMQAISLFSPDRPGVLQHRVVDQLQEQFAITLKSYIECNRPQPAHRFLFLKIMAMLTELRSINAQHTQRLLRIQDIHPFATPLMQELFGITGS
# How it was run: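 Binding was measured by time-resolved fluorescence resonance energy transfer after a 2 h exposure of extracted human PXR protein without cells. Compounds were first tested at 25 uM in duplicate, with concentration series for actives; DMSO defined baseline.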
# [11] = target: Retinoic acid receptor alpha (Homo sapiens) (UniProt P10276); assay: NVS_NR_hRAR_Antagonist: NovaScreen (NVS) Nuclear Receptor Binding Assay for human Retinoic Acid Alpha Receptor Antagonism (RAR) (AID 2283358)
# Sequence of Retinoic acid receptor alpha (Homo sapiens) (P10276 whole entry, looked up): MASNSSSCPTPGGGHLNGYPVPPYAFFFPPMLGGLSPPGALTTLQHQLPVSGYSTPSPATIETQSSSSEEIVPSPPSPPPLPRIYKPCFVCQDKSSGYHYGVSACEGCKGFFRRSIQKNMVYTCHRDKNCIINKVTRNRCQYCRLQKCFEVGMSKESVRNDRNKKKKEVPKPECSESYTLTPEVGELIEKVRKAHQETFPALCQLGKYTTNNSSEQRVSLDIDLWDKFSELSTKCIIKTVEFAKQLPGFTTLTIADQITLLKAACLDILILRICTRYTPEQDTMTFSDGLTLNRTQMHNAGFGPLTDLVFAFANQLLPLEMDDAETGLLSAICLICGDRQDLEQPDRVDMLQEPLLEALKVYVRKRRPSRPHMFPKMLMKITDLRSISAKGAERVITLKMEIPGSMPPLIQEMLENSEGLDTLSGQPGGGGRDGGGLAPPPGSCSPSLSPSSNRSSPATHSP
# How it was run: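 Chemicals were first tested in duplicate at 25 uM, then actives in concentration series, in a cell-free TR-FRET antagonist binding format. Measurements were taken 2 hours after dosing and loss of signal was evaluated against DMSO controls.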
# [12] = target: Retinoic acid receptor alpha (Homo sapiens) (UniProt P10276); assay: NVS_NR_hRARa_Agonist: NovaScreen (NVS) Nuclear Receptor Binding Assay for human Retinoic Acid Alpha Receptor Agonism (RAR) (AID 2283361)
# How it was run: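 Compounds screened at 25 uM, duplicate, then in concentration series if active. Detection: TR-FRET gain of signal versus DMSO after 2 h with cell-free extracted RARα.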
# [13] = target: human Thyroid Receptor Alpha (TRa), THRA (gene 7067) (UniProt P10827); assay: NVS_NR_hTRa_Antagonist: NovaScreen (NVS) Nuclear Receptor Binding Assay for human Thyroid Receptor Alpha Antagonism (TRa) (AID 2283362);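 further: activity is loss of signal relative to DMSO baseline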
# Sequence of human Thyroid Receptor Alpha (TRa), THRA (gene 7067) (P10827 whole entry, looked up): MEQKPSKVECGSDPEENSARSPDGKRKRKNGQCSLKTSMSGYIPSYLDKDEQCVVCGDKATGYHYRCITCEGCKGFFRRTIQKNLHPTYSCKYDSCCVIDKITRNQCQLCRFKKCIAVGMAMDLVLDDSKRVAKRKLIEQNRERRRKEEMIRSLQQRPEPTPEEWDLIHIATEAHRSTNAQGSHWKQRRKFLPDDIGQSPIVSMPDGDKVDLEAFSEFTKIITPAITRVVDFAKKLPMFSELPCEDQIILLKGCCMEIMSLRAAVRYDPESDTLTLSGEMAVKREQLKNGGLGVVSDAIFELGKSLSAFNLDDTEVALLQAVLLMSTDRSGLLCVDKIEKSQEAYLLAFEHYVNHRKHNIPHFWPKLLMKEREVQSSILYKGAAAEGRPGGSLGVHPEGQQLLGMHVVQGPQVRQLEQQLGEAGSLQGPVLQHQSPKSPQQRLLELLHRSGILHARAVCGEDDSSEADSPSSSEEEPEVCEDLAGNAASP
# How it was run: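 Chemicals were first screened in duplicate at 25 uM, then actives were retested in concentration series. Binding to the extracted receptor was measured 1 h after dosing by AlphaLISA chemiluminescence, with decreased signal versus DMSO scored as activity.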
smiles,measurement,setting,value
O=C(O)c1cc2ccccc2cc1O,outcome,[1],inactive
O=Cc1ccccc1O,AC50,[2],92 µM (active)
CC(C)(C)c1cccc(O)c1,outcome,[3],inactive
same,outcome,[1],inactive
same,outcome,[2],inactive
same,AC50,[4],60.2 µM (active)
same,outcome,[5],inactive
same,outcome,[6],inactive
CCNC(=S)NCC,outcome,[1],inactive
same,outcome,[2],inactive
same,outcome,[7],inactive
same,outcome,[8],inactive
same,outcome,[9],inactive
same,outcome,[10],inactive
O=c1cc(-c2ccc(O)cc2)oc2cc(O)cc(O)c12,AC50,[3],12.9 µM (active)
CCCCCCC(C)O (stereo unspecified),AC50,[1],43.2 µM (active)
same,outcome,[2],inactive
same,outcome,[4],inactive
same,outcome,[7],inactive
same,outcome,[8],inactive
same,outcome,[9],inactive
[O-]/[N+](=N\O)c1ccccc1,outcome,[3],inactive
same,outcome,[2],inactive
same,outcome,[4],inactive
same,outcome,[9],inactive
same,outcome,[10],inactive
CC1=CCC(C(C)C)=CC1,outcome,[2],inactive
same,outcome,[4],inactive
Nc1cc([N+](=O)[O-])ccc1C(=O)O,outcome,[1],inactive
C1=COCCC1,outcome,[2],inactive
NC(N)=S,outcome,[2],inactive
same,outcome,[4],inactive
CC1COC(=O)O1 (stereo unspecified),outcome,[2],inactive
same,outcome,[4],inactive
same,outcome,[7],inactive
same,outcome,[5],inactive
same,outcome,[6],inactive
same,outcome,[8],inactive
CCC(C)(CCCC(C)C)OC(C)=O (stereo unspecified),outcome,[2],inactive
same,outcome,[4],inactive
same,outcome,[7],inactive
same,outcome,[8],inactive
same,outcome,[9],inactive
same,outcome,[10],inactive
CCCCN(CCCC)CCCCCCN(CCCC)CCCC,outcome,[2],inactive
same,outcome,[4],inactive
same,outcome,[7],inactive
same,outcome,[8],inactive
same,outcome,[9],inactive
CCO[Si](CC)(OCC)OCC,outcome,[2],inactive
same,outcome,[4],inactive
same,outcome,[7],inactive
same,outcome,[5],inactive
same,outcome,[6],inactive
same,outcome,[8],inactive
same,outcome,[9],inactive
same,outcome,[11],inactive
same,outcome,[12],inactive
same,outcome,[10],inactive
CNC(=C[N+](=O)[O-])NCCSCc1ccc(CN(C)C)o1,outcome,[2],inactive
same,outcome,[4],inactive
same,outcome,[7],inactive
same,outcome,[8],inactive
same,outcome,[9],inactive
CCC(C)C1CCCCC1=O (stereo unspecified),outcome,[2],inactive
same,outcome,[4],inactive
same,outcome,[8],inactive
same,outcome,[9],inactive
CCCCCCCCCCCCN1CCOCC1,outcome,[2],inactive
same,outcome,[4],inactive
same,AC50,[7],50 µM (active)
same,AC50,[8],68 µM (active)
same,outcome,[9],inactive
same,outcome,[13],inactive
same,outcome,[10],inactive
CC(=O)Nc1cc(S(=O)(=O)O)cc2cc(S(=O)(=O)O)c(N=Nc3ccccc3)c(O)c12,outcome,[2],inactive
same,outcome,[4],inactive
same,outcome,[7],inactive
same,outcome,[8],inactive
same,outcome,[9],inactive
same,AC50,[13],9.8 µM (active)
